Data on six compounds can be found in PubChem BioAssay (Tox21).

Values without a mark were called inactive. Results filed as inconclusive are left out. Calls of active or inactive are those of the source. Unless noted, calls follow the shape of the full dose curve.

Experiment [1] in a line: Nuclear factor erythroid 2-related factor 2/antioxidant responsive element (Nrf2/ARE) small molecule agonists: qHTS cell viability counter screen in human keratinocytes (AID 1919968; active = well fitted curve in the direction sought with a large enough effect in the repeat runs; an effect the other way counts as inactive or inconclusive; also: nearly all actives have a fitted effect of over 55% in size; also: potency is read from the fitted curve at half-maximal effect). The method in brief:
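KeratinoSens HaCaT cells, 1,500/well, preincubated 5 h, then exposed to compounds in DMSO for 23 h at 37 C/5% CO2. Viability read as CellTiter-Fluor fluorescence after 1 h, in the same wells as the ARE-luciferase read.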

Experiment [2] is described as follows: Nuclear factor erythroid 2-related factor 2/antioxidant responsive element (Nrf2/ARE) small molecule agonists: luciferase reporter gene qHTS assay in human keratinocytes (AID 1919969; also: nearly all actives have a fitted effect of over 35% in size; also: potency is read from the fitted curve at half-maximal effect). (Reporter assays use an easily measured gene product as a stand-in for the process of interest.)
Experiment [3] addresses Gonadotropin-releasing hormone receptor (Homo sapiens) (UniProt P30968). Briefly: Human gonadotropin-releasing hormone receptor (GnRHR) small molecule agonists, calcium flux assay in GnRHR-HEK293 cells (AID 1920063). Also: nearly all actives have a fitted effect of over 35% in size. The method in brief: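 HEK293 cells stably expressing human GnRHR were dye-loaded for 1 h at 37 C. Compound was added in agonist mode and fluorescence (Ex/Em 480/540) recorded kinetically for 3 min. Fifteen concentrations, triplicates.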
(A change in cytosolic calcium serves as a functional read-out for many receptors and channels.)

The target in experiment [4] is KiSS-1 receptor (Homo sapiens) (UniProt Q969F8). Briefly: Human kisspeptin (KISS1R) small molecule agonists, calcium flux assay in KISS1R-HEK293 cells (AID 1920064; active = well fitted curve in the direction sought with a large enough effect in the repeat runs; an effect the other way counts as inactive or inconclusive). In outline:
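HEK293 cells stably expressing human KISS1R were loaded with calcium dye for 1 h at 37 C, then given compound; fluorescence (Ex/Em 480/540) was read kinetically for 3 min. Fifteen concentrations, triplicate.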

Experiment [5] in a line: G protein-coupled receptor (GPCR) small molecule agonists, calcium flux assay: HEK293 wild type cell line counter screen (AID 1920065). The method in brief: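 Wild-type HEK293 cells plated 18 h, loaded with calcium dye 1 h at 37 C, then compounds added in agonist mode (ATP as positive control). Kinetic fluorescence Ex/Em 480/540 recorded 3 min at 1 sec intervals; 15 concentrations, triplicate.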

A short description of experiment [6]: p53 small molecule agonists, cell-based qHTS assay with human liver microsomes (AID 1963577).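 Also: p53 response element beta-lactamase reporter cells with liver microsomes plus NADPH.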 In outline:
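With metabolic activation: human liver microsomes (0.5 mg/mL final) plus NADPH (0.5 mg/mL final) added alongside compounds to p53RE-bla cells; 16 h 37 C exposure; beta-lactamase read by LiveBLAzer fluorescence.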
For orientation: Quantitative high-throughput screening tests each substance at several concentrations.

Experiment [7] in a line: p53 small molecule agonists, cell-based qHTS assay with rat liver microsomes (AID 1963578). In outline:
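Metabolic activation by rat liver microsomes and NADPH, each 0.5 mg/mL final, added right after compounds to p53RE-bla reporter cells (4,000/well, plated 5 h earlier). 16 h at 37 C, then LiveBLAzer substrate for 2 h at room temperature in the dark; fluorescence read-out.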

Experiment [8] in a line: p53 small molecule agonists, cell-based qHTS assay with human liver microsomes: qHTS cell viability counter screen (AID 1963579). Also: nearly all actives have a fitted effect of over 45% in size. The method in brief:
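Metabolic activation used human liver microsomes and NADPH, both 0.5 mg/mL final, over 16 hours at 37 C on p53RE-bla cells (4,000/well). Cytotoxicity measured by CellTiter-Glo luminescence, 30 min at room temperature.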

A short description of experiment [9]: p53 small molecule agonists, cell-based qHTS assay with rat liver microsomes: qHTS cell viability counter screen (AID 1963580). Also: nearly all actives have a fitted effect of over 45% in size. The method in brief: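 Viability is assessed in parallel with the p53 reporter read: HCT-116 p53RE-bla cells receive compounds plus rat microsomes and NADPH (0.5 mg/mL final apiece), incubate 16 h at 37 C, and then CellTiter-Glo luminescence is recorded.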

Experiment [10] in a line: p53 small molecule agonists, cell-based qHTS assay: qHTS cell viability counter screen (AID 1963581). Also: nearly all actives have a fitted effect of over 45% in size. The method in brief: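 p53RE-bla HCT-116 cells, compounds added 5 h after plating and incubated 16 h at 37 C. Cytotoxicity measured in the same wells as intracellular ATP by CellTiter-Glo luminescence after 30 min at room temperature.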
The nature of experiment [11]: p53 small molecule agonists, cell-based qHTS assay (AID 1963582; active = well fitted activation curve with a large enough effect in the signal ratio in the repeat runs, not every such curve was filed as active; the % refers to the signal ratio). The method in brief:
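p53RE-bla reporter cells, compounds added in DMSO after 5 h plating, incubated 16 h at 37 C. Beta-lactamase read via 2 h room-temperature LiveBLAzer B/G FRET substrate, fluorescence intensity.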

The target of experiment [12] is 5-hydroxytryptamine receptor 2A (Homo sapiens) (UniProt P28223). Briefly: 5-hydroxytryptamine receptor 2A (HTR2A) small molecule antagonists, cell-based qHTS assay (AID 1963586). Also: nearly all actives have a fitted effect of over 45% in size. The method in brief:
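Antagonist-mode intracellular calcium assay: DOI (4 nM) added after 5 min compound pre-incubation at room temperature to dye-loaded HTR2A-CHO cells. Fluorescence followed for 3 min, sampled every second.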

Experiment [13] shares this target. Briefly: 5-hydroxytryptamine receptor 2A (HTR2A) small molecule agonists, cell-based qHTS assay (AID 1963587). Also: nearly all actives have a fitted effect of over 30% in size. The method in brief:
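CHO cells stably expressing human HTR2A, plated 18 h, loaded with calcium dye 1 h at 37 C. Agonist mode: compounds added and intracellular calcium fluorescence recorded kinetically for 2 min at 1 sec intervals.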

Experiment [14] addresses Muscarinic acetylcholine receptor M1 (Homo sapiens) (UniProt P11229). Briefly: Cholinergic receptor muscarinic 1 (CHRM1) small molecule antagonists, cell-based qHTS assay (AID 1963588). Also: nearly all actives have a fitted effect of over 40% in size. In outline:
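CHRM1-CHO calcium-flux assay, antagonist mode. Cells were seeded 18 h, dye-loaded 1 h at 37 C and given compound for 5 min at RT, then acetylcholine was added at 50nM. FDSS fluorescence was read 3 min; 15 concentrations, three runs.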

The target is the same in experiment [15]. Briefly: Cholinergic receptor muscarinic 1 (CHRM1) small molecule agonists, cell-based qHTS assay (AID 1963589). Also: nearly all actives have a fitted effect of over 35% in size. The method in brief:
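CHO cells stably expressing human CHRM1 were loaded with calcium dye for 1 h at 37 C, then compound was added in agonist mode. Intracellular calcium fluorescence was followed kinetically at 1 s intervals. Fifteen concentrations were tested in three independent runs.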

A short description of experiment [16]: cAMP Responsive Elements (CRE) small molecule agonists, cell-based qHTS assay (AID 1963590). In outline:
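CRE-bla HEK 293T cells, 2,000/well in DMEM with 10% dialyzed FBS and 25 mM HEPES, pre-incubated 18 h at 37 C, then exposed to compound 3 h at 37 C. Beta-lactamase reporter read with LiveBLAzer B/G FRET substrate after 2 h at room temperature.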

Experiment [17] deals with Beta-2 adrenergic receptor (Homo sapiens) (UniProt P07550). Briefly: Adrenergic beta2 receptor (ADRB2) small molecule antagonists, cell-based qHTS assay (AID 1963592). Also: series mostly up to about 92 µM; nearly all actives have a fitted effect of over 50% in size. The method in brief: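 Cells (CHO, stable ADRB2 overexpression) incubated 18-20hr at 37C; compounds added from DMSO; agonist mix (1nM isoproterenol, 100uM IBMX, 25uM Ro-20-1724) added; 0.5hr RT; d2-cAMP and anti-cAMP-cryptate added; 1hr RT; 665/615 nm read.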
Beta-2 adrenergic receptor (Homo sapiens), sequence (P07550 whole entry, looked up): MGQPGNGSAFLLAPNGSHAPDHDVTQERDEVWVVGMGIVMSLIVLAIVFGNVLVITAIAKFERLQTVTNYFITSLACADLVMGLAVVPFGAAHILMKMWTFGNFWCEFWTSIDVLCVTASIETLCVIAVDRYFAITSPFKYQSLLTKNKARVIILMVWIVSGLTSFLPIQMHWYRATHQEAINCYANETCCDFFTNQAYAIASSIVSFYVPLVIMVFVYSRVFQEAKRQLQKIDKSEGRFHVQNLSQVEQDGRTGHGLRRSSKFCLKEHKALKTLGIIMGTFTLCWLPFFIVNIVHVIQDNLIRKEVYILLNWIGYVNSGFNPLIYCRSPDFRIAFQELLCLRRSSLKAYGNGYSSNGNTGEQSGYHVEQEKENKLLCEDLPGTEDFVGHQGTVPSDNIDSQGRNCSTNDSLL

In experiment [18] the target is D(2) dopamine receptor (Homo sapiens) (UniProt P14416). Briefly: Dopamine D2 receptor (DRD2) small molecule agonists, cell-based qHTS assay (AID 1963594). Also: nearly all actives have a fitted effect of over 35% in size. The method in brief:
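HEK293 cells stably expressing human DRD2, pre-treated with PDE inhibitor Ro20-1724 (0.1 mM final) and compound 10 min at room temperature, then stimulated with NKH477 (200nM […]) for 30 min. cAMP read by HTRF (665/620 nm).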

Experiment [19] has the same target. Briefly: Dopamine D2 receptor (DRD2) small molecule antagonists, cell-based qHTS assay (AID 1963595; active = well fitted inhibition curve with a large enough effect in the signal ratio in the repeat runs, with a control signal flat; the % refers to the signal ratio). The method in brief: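 HEK293 cells stably expressing DRD2 were preincubated with 0.1 mM Ro20-1724, then with compound for 10 min at room temperature. Cells were stimulated with 200 nM NKH477 plus 12 nM quinpirole for 30 min, and cAMP was read by HTRF.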
% is scaled to controls: 0 for no effect and ±100 for the full control effect.

KiSS-1 receptor (Homo sapiens), sequence (Q969F8 whole entry, looked up): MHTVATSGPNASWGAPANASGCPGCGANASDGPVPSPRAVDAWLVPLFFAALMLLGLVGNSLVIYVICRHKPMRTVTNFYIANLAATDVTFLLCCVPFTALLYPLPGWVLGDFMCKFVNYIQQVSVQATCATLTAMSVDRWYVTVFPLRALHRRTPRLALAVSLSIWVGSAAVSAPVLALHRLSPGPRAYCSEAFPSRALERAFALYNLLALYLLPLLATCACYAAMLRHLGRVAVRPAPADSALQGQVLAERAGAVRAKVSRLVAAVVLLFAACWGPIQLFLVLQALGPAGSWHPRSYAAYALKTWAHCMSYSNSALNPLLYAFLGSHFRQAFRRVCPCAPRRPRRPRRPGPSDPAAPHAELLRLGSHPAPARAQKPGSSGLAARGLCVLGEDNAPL
D(2) dopamine receptor (Homo sapiens), sequence (P14416 whole entry, looked up): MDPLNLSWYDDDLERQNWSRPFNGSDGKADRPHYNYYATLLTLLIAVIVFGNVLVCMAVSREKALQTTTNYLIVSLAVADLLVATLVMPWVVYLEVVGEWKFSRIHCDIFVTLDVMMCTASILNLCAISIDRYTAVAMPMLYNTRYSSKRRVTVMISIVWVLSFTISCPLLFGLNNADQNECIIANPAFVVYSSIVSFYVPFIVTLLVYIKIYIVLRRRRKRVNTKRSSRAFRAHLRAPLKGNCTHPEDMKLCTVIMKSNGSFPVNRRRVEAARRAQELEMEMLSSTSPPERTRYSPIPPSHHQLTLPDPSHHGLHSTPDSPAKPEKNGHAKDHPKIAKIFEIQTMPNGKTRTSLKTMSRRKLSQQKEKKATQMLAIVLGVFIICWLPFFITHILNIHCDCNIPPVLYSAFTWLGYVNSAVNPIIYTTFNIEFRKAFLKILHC
5-hydroxytryptamine receptor 2A (Homo sapiens), sequence (P28223 whole entry, looked up): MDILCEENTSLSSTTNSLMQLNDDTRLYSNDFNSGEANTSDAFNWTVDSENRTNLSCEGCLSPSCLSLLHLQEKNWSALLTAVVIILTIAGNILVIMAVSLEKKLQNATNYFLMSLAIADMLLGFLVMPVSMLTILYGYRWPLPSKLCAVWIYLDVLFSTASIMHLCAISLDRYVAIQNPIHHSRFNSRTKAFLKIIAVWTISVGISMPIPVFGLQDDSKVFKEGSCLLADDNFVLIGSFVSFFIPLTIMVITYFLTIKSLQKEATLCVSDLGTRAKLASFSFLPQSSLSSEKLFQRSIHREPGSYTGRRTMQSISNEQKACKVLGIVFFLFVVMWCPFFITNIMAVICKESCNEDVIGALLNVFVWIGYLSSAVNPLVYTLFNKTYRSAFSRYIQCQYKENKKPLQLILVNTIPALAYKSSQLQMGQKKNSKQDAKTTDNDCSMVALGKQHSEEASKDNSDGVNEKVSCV
Gonadotropin-releasing hormone receptor (Homo sapiens), sequence (P30968 whole entry, looked up): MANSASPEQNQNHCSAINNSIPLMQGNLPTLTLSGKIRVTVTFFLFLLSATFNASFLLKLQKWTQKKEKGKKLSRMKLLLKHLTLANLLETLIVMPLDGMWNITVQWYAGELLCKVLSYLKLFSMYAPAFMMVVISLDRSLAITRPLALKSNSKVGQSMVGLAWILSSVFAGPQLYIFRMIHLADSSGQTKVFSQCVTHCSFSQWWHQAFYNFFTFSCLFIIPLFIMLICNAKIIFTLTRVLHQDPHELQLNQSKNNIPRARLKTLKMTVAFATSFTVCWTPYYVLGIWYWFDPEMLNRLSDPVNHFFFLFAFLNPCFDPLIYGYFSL
Muscarinic acetylcholine receptor M1 (Homo sapiens), sequence (P11229 whole entry, looked up): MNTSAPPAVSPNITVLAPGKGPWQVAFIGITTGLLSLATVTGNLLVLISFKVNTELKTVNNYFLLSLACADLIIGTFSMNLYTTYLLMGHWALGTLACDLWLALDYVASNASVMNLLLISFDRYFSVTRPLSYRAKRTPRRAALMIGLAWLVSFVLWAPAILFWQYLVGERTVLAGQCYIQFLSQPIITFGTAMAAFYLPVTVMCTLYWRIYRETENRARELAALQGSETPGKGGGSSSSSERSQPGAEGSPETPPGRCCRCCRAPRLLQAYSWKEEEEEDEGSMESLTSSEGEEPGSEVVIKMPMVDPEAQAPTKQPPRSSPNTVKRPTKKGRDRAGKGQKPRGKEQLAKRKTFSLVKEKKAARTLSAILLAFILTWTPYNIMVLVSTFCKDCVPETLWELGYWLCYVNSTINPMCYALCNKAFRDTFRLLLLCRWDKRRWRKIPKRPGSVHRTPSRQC

In the case of `CO[Si](C)(OC)c1ccccc1`, the Potency entry in experiment [1], in [2], in experiment [3], in experiment [6], in [7] and in experiment [8] was “inactive” throughout. The Potency entry in experiment [9], in experiment [10], in [11], in [12], in [13] and in experiment [14] was “inactive” in each case. Besides, the Potency result in experiment [15], in [16], in [17], in experiment [18] and in experiment [19] was “inactive” in each case. Besides, the outcome in experiment [4] and in experiment [5] was inactive.
In the case of `NC(=O)Nc1ccc(Cl)c(Cl)c1`, the Potency entry in [1], in experiment [2], in experiment [3], in experiment [6], in [7] and in experiment [8] was “inactive” each time. The Potency entry in experiment [9], in [10], in experiment [11], in [12], in experiment [13] and in experiment [14] was “inactive” each time. Also, the Potency entry in [15], in experiment [16], in experiment [17], in [18] and in [19] was “inactive” each time. The result in [4] and in [5] was inactive.
`C[C@H]1NCc2cc(-c3ccc4c(=O)c(C(=O)O)cn(C5CC5)c4c3OC(F)F)ccc21`: the activity change, negative = cytotoxicity was 4.74% [at 19 µM] in experiment [1], -4.1% [at 13.5 µM] in experiment [8], 2.66% [at 13.5 µM] in experiment [9] and -9.15% [at 13.5 µM] in [10]. Further, the activity, positive = activation in experiment [2] is -0.2% [at 19 µM]. Also, the activity change in experiment [3] was -2.08% [at 11.8 µM, hits give high values]. Further, the activation in experiment [4] was -1.09% [at 15.8 µM]; in [5] it was -0.804% [at 11.8 µM]; in experiment [6], -4.26% [at 13.5 µM]; in experiment [7], 0.634% [at 13.6 µM]; in experiment [11], -3.01% [at 13.5 µM]; in experiment [13], -1.89% [at 15.9 µM]. The results for the activation in experiment [15] and in experiment [16] were -0.122% [at 15.8 µM] and -1.76% [at 19 µM], respectively. The activity, negative = inhibition is 1.4% [at 12.7 µM] in [12] and 19.5% [at 12.6 µM] in [14]. For the same compound, the activity change, negative = inhibition in [17] is 10.3% [at 19 µM]; in [19], -0.31% [at 18.9 µM].
For the compound `NCC(=O)CCC(=O)O`, the Potency result in experiment [1], in experiment [2], in experiment [3], in experiment [6], in experiment [7] and in experiment [8] was “inactive” each time. Besides, the Potency result in [9], in experiment [10], in [11], in experiment [12], in [13] and in experiment [14] was “inactive” throughout. Besides, the Potency result in [15], in experiment [16], in experiment [17], in experiment [18] and in [19] was “inactive” in each case. Also, the outcome in [4] and in experiment [5] was inactive.
With `NS(=O)(=O)c1ccc(Cl)c(S(N)(=O)=O)c1`, the Potency entry in experiment [1], in experiment [2], in experiment [3], in experiment [6], in experiment [7] and in [8] was “inactive” each time. For the same compound, the Potency result in [9], in [10], in experiment [11], in [12], in experiment [13] and in experiment [14] was “inactive” throughout. Besides, the Potency entry in experiment [15], in experiment [16], in experiment [17], in experiment [18] and in [19] was “inactive” each time. In addition, the result in [4] and in experiment [5] was inactive.
For `Oc1ccc(Cl)c2cccnc12`, the figures for the Potency in experiment [1] and in experiment [2] were 531 nM (active) and 668 nM (active), respectively. The Potency entry in experiment [3], in experiment [6], in experiment [7], in experiment [8], in experiment [9] and in [10] was “inactive” each time. Besides, the Potency result in experiment [11], in [12], in experiment [13], in experiment [14], in [15] and in experiment [16] was “inactive” in each case. The Potency result in experiment [17], in experiment [18] and in [19] was “inactive” each time. Besides, the result in experiment [4] and in experiment [5] was inactive.
